Measured values reported in the supplement of paper PMC3545927.
This is one part of the list. How many sequences the whole screen found active is unknown.

Target: furin, P09958
Experiment: furin cleavage Z-score vs untreated control; higher = more cleavage, active = 3.5 or more, inactive = 1 or less, 8 variable residues between constant flanks
How it was run: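 To give the cleavage Z-score, log read counts were set against furin-free reactions, lowess-adjusted and scaled by median absolute deviation. These counts came from PCR adapter-tagged, sequenced DNA released when purified furin cut 8-mer peptides fused to a cDNA oligonucleotide and held on magnetic beads by their N-terminus. Digests were 0.01 ml, 1:10 enzyme:substrate, in 50 mM HEPES pH 7.5 with CaCl2 and NaCl, for 7.5, 15 or 30 min.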

Sequence of furin, P09958 (P09958 whole entry): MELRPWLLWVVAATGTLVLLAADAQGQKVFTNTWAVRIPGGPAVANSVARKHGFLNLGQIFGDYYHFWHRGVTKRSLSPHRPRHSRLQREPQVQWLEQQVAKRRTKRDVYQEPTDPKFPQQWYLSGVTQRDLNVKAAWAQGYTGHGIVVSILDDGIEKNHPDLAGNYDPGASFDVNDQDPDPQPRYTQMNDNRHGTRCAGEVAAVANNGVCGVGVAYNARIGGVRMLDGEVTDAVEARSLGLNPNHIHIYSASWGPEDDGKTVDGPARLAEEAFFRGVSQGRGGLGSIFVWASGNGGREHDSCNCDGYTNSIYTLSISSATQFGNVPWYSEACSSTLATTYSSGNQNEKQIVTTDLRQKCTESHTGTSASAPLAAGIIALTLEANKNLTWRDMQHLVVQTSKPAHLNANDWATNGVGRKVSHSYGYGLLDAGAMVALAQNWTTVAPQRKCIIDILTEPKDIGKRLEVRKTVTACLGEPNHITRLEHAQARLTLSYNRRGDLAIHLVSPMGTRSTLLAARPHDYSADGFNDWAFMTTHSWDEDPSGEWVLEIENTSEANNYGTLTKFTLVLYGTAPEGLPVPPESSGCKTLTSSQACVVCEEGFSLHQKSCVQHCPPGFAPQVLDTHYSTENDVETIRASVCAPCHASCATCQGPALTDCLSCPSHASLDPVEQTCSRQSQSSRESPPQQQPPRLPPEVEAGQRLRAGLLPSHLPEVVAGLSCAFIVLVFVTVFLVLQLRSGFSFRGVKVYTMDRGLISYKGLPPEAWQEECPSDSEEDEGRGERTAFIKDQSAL

| Sequence | furin cleavage Z-score (7.5 min) | furin cleavage Z-score (15 min) | furin cleavage Z-score (30 min) |
| --- | --- | --- | --- |
| CAEVVTSTNVAGNASASA [HC2241] | 0.759 (inactive) | 0.285 (inactive) | 0.157 (inactive) |
| CAITGHVKNGAGNASASA [HC1178] | -0.0306 (inactive) | -2.29 (inactive) | -0.221 (inactive) |
| CAGIQYLAGLAGNASASA [HC1046] | 0.778 (inactive) | 0.268 (inactive) | 0.333 (inactive) |
| CARKKKVWDYAGNASASA [FS-2424] | 0.95 (inactive) | -1.66 (inactive) | -0.314 (inactive) |
| CARKTRARRAAGNASASA [FS-489] | 11.1 (active) | 11.3 (active) | 9.01 (active) |
| CARRKKEVRKAGNASASA [FS-2449] | -0.452 (inactive) | -0.724 (inactive) | 1.33 |
| CARKTRSTHTAGNASASA [FS-3226] | 10.5 (active) | 11.5 (active) | 7.23 (active) |
| CARFDRIAHTAGNASASA [FS-2552] | 0.362 (inactive) | -0.331 (inactive) | 0.407 (inactive) |
| CARRHEKKRKAGNASASA [FS-1653] | -1.27 (inactive) | -0.15 (inactive) | -1.21 (inactive) |
| CARRHRATRKAGNASASA [FS-1266] | 7.21 (active) | 8.97 (active) | 6.15 (active) |
| CARFFRYLHTAGNASASA [FS-2920] | -0.737 (inactive) | -1.73 (inactive) | 0.025 (inactive) |
| CARRHRARRAAGNASASA [FS-1265] | 12.1 (active) | 11 (active) | 9.18 (active) |
| CAFCALARKMAGNASASA [HC621] | 0.374 (inactive) | 0.367 (inactive) | 0.832 (inactive) |
| CAQDVVCCSMAGNASASA [HC2122] | -0.38 (inactive) | -0.828 (inactive) | -1.79 (inactive) |
| CALLFNILGGAGNASASA [HC1064] | -0.771 (inactive) | -1.63 (inactive) | -1.52 (inactive) |
| CATAHRIKRAAGNASASA [FS-383] | 9.97 (active) | 8.71 (active) | 6.96 (active) |
| CAERKRECQLAGNASASA [FS-1670] | 0.036 (inactive) | 1.4 | -0.462 (inactive) |
| CAERKRIKRAAGNASASA [FS-650] | 9.45 (active) | 8.85 (active) | 7.6 (active) |
| CADLGRAKRFAGNASASA [FS-225] | 6.94 (active) | 8.17 (active) | 9.16 (active) |
| CARPRRAKRFAGNASASA [FS-1069] | 9.54 (active) | 11 (active) | 9.13 (active) |
| CARSGRGPFGAGNASASA [FS-1925] | -0.792 (inactive) | -2.29 (inactive) | -0.384 (inactive) |
| CARSGRAKRFAGNASASA [FS-1271] | 10.1 (active) | 10.5 (active) | 11.1 (active) |

| Sequence | furin cleavage Z-score (7.5 min) | furin cleavage Z-score (15 min) | furin cleavage Z-score (30 min) |
| --- | --- | --- | --- |
| CARPRRFMDLAGNASASA [FS-3163] | 0.819 (inactive) | 0.127 (inactive) | 1.71 |
| CARSGRHVVFAGNASASA [FS-3079] | -0.951 (inactive) | 0.442 (inactive) | 1.42 |
| CAHERRMKRFAGNASASA [FS-791] | 10 (active) | 11.5 (active) | 9.74 (active) |
| CARPARLHRFAGNASASA [FS-1065] | -0.918 (inactive) | 0.964 (inactive) | 0.792 (inactive) |
| CAKFPGGGQIAGNASASA [HC172] | -2.08 (inactive) | 0.112 (inactive) | -2.19 (inactive) |
| CAELTTPCSGAGNASASA [HC1965] | -0.879 (inactive) | -0.537 (inactive) | -1 (inactive) |
| CAENLETTMRAGNASASA [HC760] | 0.652 (inactive) | 0.35 (inactive) | 0.0456 (inactive) |
| CADPERRKRFAGNASASA [FS-985] | 4.94 (active) | 7 (active) | 7.37 (active) |
| CATHFFSVLIAGNASASA [HC1584] | -0.934 (inactive) | -0.739 (inactive) | -0.913 (inactive) |
| CAVVCCSMSNAGNASASA [HC2101] | 0.58 (inactive) | 0.0609 (inactive) | 0.764 (inactive) |
| CARLARALSPAGNASASA [FS-1735] | 5.51 (active) | 6.45 (active) | 6.16 (active) |
| CARLARGSPPAGNASASA [HC1255] | 0.846 (inactive) | 0.514 (inactive) | 0.935 (inactive) |
| CAWAGWLLSPAGNASASA [HC207] | -0.479 (inactive) | 0.659 (inactive) | 1.76 |
| CARLRRSSSPAGNASASA [FS-2353] | 9.29 (active) | 8.89 (active) | 6.99 (active) |
| CARPARGAGPAGNASASA [FS-3015] | 0.195 (inactive) | -1.12 (inactive) | -0.256 (inactive) |
| CARPARVALPAGNASASA [FS-2053] | -1.54 (inactive) | -0.594 (inactive) | 1.32 |
| CARLARSFDCAGNASASA [FS-2568] | 1.56 | 2.61 | 3.82 (active) |
| CARPARALHPAGNASASA [FS-2734] | 1.19 | 3.17 | 4.44 (active) |
| CATDATSILGAGNASASA [HC821] | 0.234 (inactive) | -0.686 (inactive) | -0.354 (inactive) |
| CARHKKSKFTAGNASASA [FS-3253] | -0.584 (inactive) | -0.415 (inactive) | -1.12 (inactive) |
| CASMPPLEGEAGNASASA [HC1354] | 0.264 (inactive) | -0.391 (inactive) | -0.745 (inactive) |
| CAGAAKAAAGAGNASASA [NG6] | -1.87 (inactive) | -1.89 (inactive) | -1.77 (inactive) |
